Shown are actives, neighbours in structure and some others; about 4.8% of the full set was active somewhere.
DAX1 inh-1: inhibitors of human orphan nuclear receptor DAX1 (NR0B1); 340,000 compounds, 0.99% hits; HEK293 Gal4-DAX1 luciferase reporter, luminescence; P51843; inhibition, % at 6.75 µM;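 active means inhibition above the mean over all tested compounds plus 3 SD, cut at about 4.2% in these data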;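 further: 0% = DAX1-transfected cells with DMSO and 100% = empty-vector control cells with DMSO; inhibition shows as a rise in luminescence from relieved DAX1 repression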
Target sequence (P51843 207-470 limits assumed): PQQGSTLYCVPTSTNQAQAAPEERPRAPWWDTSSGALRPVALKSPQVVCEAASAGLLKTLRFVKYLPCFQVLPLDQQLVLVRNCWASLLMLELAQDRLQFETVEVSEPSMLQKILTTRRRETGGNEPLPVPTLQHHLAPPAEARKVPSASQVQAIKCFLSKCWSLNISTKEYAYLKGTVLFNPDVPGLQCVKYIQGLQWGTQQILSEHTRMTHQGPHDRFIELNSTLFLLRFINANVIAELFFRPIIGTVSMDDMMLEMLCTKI
hcDAF-12 act: H. contortus DAF-12 activation, primary screen. HEK293 hcDAF-12 lit1-tk-luc reporter, luminescence; 0% DMSO, 100% Δ7-dafachronic acid. activation, % at 6.8 µM. AID 652067. 370,000 compounds, 1.4% hits;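 active means activation above the mean of all tested compounds plus 3 SD, cut at about 5.5% in these data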;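 further: 100% = response to 3 µM Δ7-dafachronic acid high control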
SMARCA2 act: activators of SMARCA2 function; 370,000 compounds, 1% hits; activation, % at 9.1 µM; MG213 cells, MMTV-luciferase reporter, dexamethasone, overnight; in the data active means activation above about 7.8%;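 further: 0% = vehicle wells and 100% = reference activator wells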
DAX1 inh-2: DAX1 (NR0B1) inhibition, primary screen | 370,000 compounds, 1.1% hits | HEK293T StAR-luciferase reporter, SF-1/DAX-1 repression relief | AID 652010 | inhibition, % at 6.8 µM;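 active means inhibition above the mean over all tested compounds plus 3 SD, cut at about 3.6% in these data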;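 further: 0% = DAX-1 cells with DMSO and 100% = cells lacking DAX-1 with DMSO; higher inhibition means more luminescence from relief of DAX-1 repression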
hgDAF-12 ag: activates the H. glycines DAF-12 receptor ligand-binding domain; HEK293 GAL4-hgDAF12 UAS-luciferase reporter, agonist luminescence; normalized to butyrate control; activation, % at 6.8 µM; 370,000 compounds, 1.8% hits;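 active means activation above a cutoff set at the mean of all screened compounds plus 3 SD, cut at about 10% in these data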;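 further: 0% = DMSO wells and 100% = sodium butyrate wells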
ssDAF12 agonist: activates DAF-12 receptor from parasite S. stercoralis | HEK293 ssDAF-12/GRIP1 lit1-tk-luc reporter, luminescence; % of 3 µM dafachronic acid response | activation, % at 6.8 µM | 370,000 compounds, 1% hits | AID 652126;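 active means activation above the mean over all tested compounds plus 3 SD, cut at about 0.9% in these data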;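 further: 0% = DMSO-only wells and 100% = 3 µM delta7-dafachronic acid wells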
Starred values were filed as active, the others as inactive; . = not tested or not shown.

SMILES | DAX1 inh-1 | hcDAF-12 act | SMARCA2 act | DAX1 inh-2 | hgDAF-12 ag | ssDAF12 agonist
CN(Cc1ccccc1)C(=O)OCc1cn(Cc2cccc(C(F)(F)F)c2)nn1 | . | -2 | -1 | 0 | 1 | -2
CN(C)c1ccc(C(=O)NCCc2ccccc2-c2ccccc2CCC(=O)NCc2ccccc2)cc1 | . | -2 | -1 | 0 | 2 | -2
CCn1c(COc2ccc(C)cc2)nnc1SCc1cccc(C(F)(F)F)c1 | . | -2 | -4 | -1 | -2 | -2
O=C(c1sccc1Cl)N1CCC(n2nnc3ncccc32)CC1 | . | -2 | 2 | 1 | -1 | -2
O=C(NC1CCCc2ccccc21)C1CCN(c2c3c(nc4ncnn24)CCC3)CC1 (stereo not drawn) | -1 | -1 | 1 | 0 | 0 | 1.1*
O=C(Nc1nc2c(s1)CCCC2)c1ccc(N2C(=O)CCC2=O)cc1 | 1 | 4 | 3 | 4.2* | 4 | -1
Cc1ccc(S(=O)(=O)N2CCC(c3nc4ccccc4o3)CC2)s1 | . | -3 | -5 | 0 | -1 | -1
O=C(CN(Cc1ccco1)C(=O)c1cccc(F)c1)Nc1ccccc1C(F)(F)F | 1 | 0 | -2 | 3.7* | 0 | -1
Cc1ccc(C(=O)NC(=S)NCC2CCCO2)cc1Br (stereo not drawn) | 2 | 5.7* | 0 | 1 | 10 | 0
COc1cccc(CNC(=O)[C@H]2CCCN2C(=O)C2CCCN2C(=O)c2ccc(OC)c(F)c2)c1 (stereo partly drawn) | . | -1 | -4 | 0 | 0 | -1
O=C(Nc1ccc(F)cc1)OCc1cn(Cc2c(F)cccc2F)nn1 | . | 0 | -2 | -1 | 2 | -1
O=C(CN1CCOc2ccccc21)NC1CCCCCCC1 | 4.8* | 5.8* | 1 | 0 | -1 | 1
CC(C)c1ccc(NC(=O)C2CCCN(S(=O)(=O)c3cnc[nH]3)C2)cc1 (stereo not drawn) | 5.5* | -1 | 1 | 0 | 0 | -1
CN(C)[C@@H]1CCN(c2ccc3c(c2)O[C@@H]2CCN(C2)S3(=O)=O)C1 | . | -1 | -1 | 0 | 1 | -1
CCCCc1cccc2[nH]cc(C)c12 | . | -1 | -1 | 0 | 2 | -2
CCCCN1CCN(C(=O)C2CCN(S(=O)(=O)c3ccc4[nH]c(=O)oc4c3)CC2)CC1 | . | -1 | -4 | 0 | 1 | -2
CCCCN1CC(COCc2ccccc2)Oc2cccc(N3CCCCC3)c2S1(=O)=O (stereo not drawn) | . | 1 | -3 | 1 | 0 | -1
Nc1cc(=O)[nH]c(SCCSc2ccccc2)n1 | 0 | -4 | 0 | 0 | -1 | -1
CCOc1cccc(/C=N\NC(=O)Cc2cccs2)c1O | . | 0 | -4 | 0 | 0 | -1
COC(=O)[C@]12C[C@H](CC(=O)N3CCN(C(=O)c4ccco4)CC3)C(=O)N(Cc3ccccc3)C1=C[C@H](C1CCCC1)O[C@@H]2C | . | 2 | -6 | 0 | -1 | -1
COc1ccc2c(c1)CCCN2C(=O)C1CCCN(S(=O)(=O)c2ccc(Cl)s2)C1 (stereo not drawn) | . | -1 | -7 | -1 | -1 | 0
N/C(=N\OC(=O)Cc1ccccc1[N+](=O)[O-])c1ccccn1 | 0 | 0 | -2 | 0 | 0 | -2
COc1ccc(S[C@]2(C(=O)N3CCN(c4ncccn4)CC3)CC(=O)N(P(=O)(OC)OC)[C@@H]2c2ccc(OC)cc2)cc1 | . | -1 | -1 | -2 | 3 | -1
O=c1cc(-c2ccc(F)cc2)oc2ccccc12 | 2 | 2 | 5 | 1 | 9 | 0
COC(=O)c1sccc1N/N=C/c1cccc(Oc2ccccc2)c1 | 2 | 1 | 3 | 2 | 11* | -1
SMILES | DAX1 inh-1 | hcDAF-12 act | SMARCA2 act | DAX1 inh-2 | hgDAF-12 ag | ssDAF12 agonist
O=C(NCc1cccs1)O[C@H]1CC[C@@]23CCCN2C(=O)CCC[C@H]3C1 | . | 1 | . | . | -5 | -1
N#Cc1ccc(S(=O)(=O)N2CCCc3nc(-c4ccc(Br)cc4)ccc32)cc1 | . | 1 | 6 | -1 | 1 | 1.4*
COC(=O)c1ccc2nc(-c3ccc(C)cc3)c(Cc3ccccc3)n2c1 | . | 0 | 2 | 1 | 5 | 0
Cc1cc(C)cc(NC(=O)O[C@@H]2CC[C@@]34CCCN3C(=O)CCC[C@H]4C2)c1 | . | -3 | . | . | -4 | -2
CCOC(=O)CN1C(=O)/C(=C/c2ccccc2Br)Oc2ccccc21 | 1 | 5.6* | -1 | 1 | -2 | -1
CCOC(=O)N1CCN(C(=O)C[C@H]2C[C@@]3(C(=O)OC)C(=C[C@H](COCc4ccccc4)O[C@@H]3C)N(Cc3ccccc3)C2=O)CC1 | . | -3 | -2 | -1 | -1 | -1
NNC(=O)c1nc[nH]c1C(=O)Nc1ccccn1 | 4.3* | 1 | 1 | 0 | 6 | 0
COCCNC(=S)NC(=O)c1ccc(C(C)(C)C)cc1 | 0 | 0 | 3 | 0 | 8 | -1
O=C(c1cc(COc2cccc3cnccc23)on1)N1CCCC(CCCO)C1 (stereo not drawn) | -2 | -5 | -4 | -9 | -8 | -2
CCC(=O)Nc1ccc2c(c1)C(=O)N(C)[C@@H]1CC[C@@H](CC(=O)NCc3ccc(OC)cc3)O[C@H]1CO2 | . | 0 | -3 | 1 | 1 | 0
N#CCc1cc2ccc3cccc4ccc(c1)c2c34 | 7.0* | 0 | 7 | 0 | -2 | -1
C/C(=N\NC(=O)c1ccco1)c1ccc(-c2ccccc2)cc1 | 2 | 2 | 2 | 1 | 13* | 0
O=C(Oc1cccc2ccccc12)c1ccco1 | 0 | 6.0* | -1 | 0 | -2 | -1
Cc1ccc(-c2cc(-c3nnc(SCC(=O)N4c5ccccc5Sc5ccccc54)n3N)[nH]n2)cc1 | . | -3 | -6 | -2 | 0 | -1
COc1ccccc1CNC(=O)C1CC(c2ccccc2[N+](=O)[O-])=NO1 (stereo not drawn) | -1 | 6.1* | -2 | 0 | 1 | 0
CC(C)(C)n1cnc2cc(NC(=O)c3ccccc3)ccc21 | 5.5* | 3 | 5 | 2 | 11* | 0
COc1ccccc1CNS(=O)(=O)c1cccs1 | 5.8* | 0 | -3 | -1 | -1 | 0
Fc1ccc(/C=N/Nc2ccccn2)cc1 | 2 | 1 | 4 | 2 | 7 | -1
O=C(c1cc(-c2cccc(Cl)c2)on1)N1CCOCC1 | 0 | 1 | 2 | 1 | 11* | 1
CCCCCNC(=O)C(c1cc2ccccc2o1)n1c(=O)c(-c2cc3ccccc3[nH]2)nc2ccccc21 (stereo not drawn) | . | 5.6* | -1 | 0 | 5 | 0
CCn1c(=O)c2cc(C(=O)Nc3ccc(OC)cc3OC)sc2c2ccccc21 | 4.2* | -1 | -3 | 0 | 0 | -1
COc1ccc(O)c(C(=O)c2cnc3nc4ccccc4n3c2)c1 | 2 | 6.1* | 1 | 0 | 2 | 0
Cc1c(S(=O)(=O)N2CCCCC2)c(=O)n(C)c(=O)n1C | 4.3* | 2 | 0 | 0 | 1 | -1
Cc1cccc(C2Nc3cccc4cccc(c34)N2)c1 | 1 | 5.7* | -1 | 0 | -1 | 1.2*

From PubChem BioAssay
